We go through 20 molecules from PubChem BioAssay (NCI).

Each structure is given as a SMILES string. Compounds without any hit were thinned out: in the full panel of roughly 83,000, 20% have a hit.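 48-hour exposure, single concentration, 96-well plates; percent growth endpoint where 0 means no net growth. Active: below 10.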 Active and inactive are the calls of the source.

This assay concerns SK-OV-3 ovarian. The assay is described as follows: NCI-60 one-dose screen, 48 h (100 = growth as untreated, 0 = no growth, -100 = all killed). As to conditions: 10 µM unless noted.
In the case of `COc1cccc(-c2[nH]c(=S)ncc2C(=O)c2ccccc2)c1`, the growth was 107% (inactive).
`O=C(N=c1n(-c2ccccc2)nc2n1CCN2C1=NCCN1C(=O)c1ccc(Cl)cc1)c1ccc(Cl)cc1`: the growth was 92.9% (inactive).
`COc1cc2c(=O)[nH]c3cc([N+](=O)[O-])ccc3c2cc1[N+](=O)[O-]`: the growth is 77.4% (inactive).
The value for `NC(=O)CC1C=CCC1` (stereo not given) was 105% (inactive).
The value for `O=C(Nc1cccc2ccccc12)c1cc2ccccc2cc1O` was 0.954% (active).
The value for `Cc1ccc(N)c(O)c1` was 112% (inactive); that for `CCOC(=O)CCC[P+](c1ccccc1)(c1ccccc1)c1ccccc1` was 98.9% (inactive); that for `CCN(CC)c1cc(N)c(Cc2c(N)cc(N(CC)CC)cc2Cl)c(Cl)c1` was 49.8% (inactive).
As to `CSc1nc(N)c(N=Nc2ccc(S(=O)(=O)Nc3nnc(C)s3)cc2)c(=O)[nH]1`, the growth is 96.9% (inactive).
The value for `CC1(C)C(=O)/C(=C\c2cccnc2)C[C@]2(C)[C@H]3CC[C@@H]4[C@H]5[C@H](C(=O)/C=C/c6cccnc6)CC[C@]5(C(=O)O)CC[C@@]4(C)[C@]3(C)CC[C@@H]12` was -68.5% [100 µM] (active).
The value for `N#CCCc1c[nH]c2ccccc12` was 88.9% (inactive); that for `CCN(CC)CCCC(C)Nc1c2ccc(C)cc2nc2ccc(OC)cc12` (stereo not given) was 55.7% (inactive).
With `C#CCNC(=O)CC[C@]1(C)[C@H]2CC[C@@H]3[C@@H]([C@@](C)(O)CCC=C(C)C)CC[C@@]3(C)[C@]2(C)CC[C@H]1C(=C)C`, the growth was 66.6% [100 µM] (inactive).
The value for `CC1(C)CC[C@]2(C(=O)O)CC[C@]3(C)C(=CC[C@@H]4[C@@]5(C)C/C(=C/c6ccco6)C(=O)C(C)(C)[C@@H]5CC[C@]43C)[C@@H]2C1` was 0.149% [100 µM] (active); that for `C=C(C)[C@@H]1CC[C@]2(C(=O)O)CC[C@]3(C)[C@H](CC[C@@H]4[C@@]5(C)C/C(=C/c6ccco6)C(=O)C(C)(C)[C@@H]5CC[C@]43C)[C@@H]12` was -54.2% [100 µM] (active).
The value for `C[n+]1cccc(NC(=O)c2ccc3ccc4ccc(C(=O)Nc5ccc[n+](C)c5)nc4c3n2)c1` was 8.34% (active); that for `Cc1ccc(S(=O)(=O)N/N=C2\CC3CCC2(C)C3(C)C)cc1` (stereo not given) was 114% (inactive); that for `O=C(Nc1ccc(Oc2ccc(F)cc2)c(Cl)c1)c1cccnn1` was 88.8% (inactive).
On to `Cc1ccc2c(n1)C(=O)C(Cl)=C(Nc1ccc(N3CCN(C)CC3)cc1)C2=O`, for which the growth was 89.9% (inactive).
Consider `CCCCCCCCN(CCCCCCCC)CC(O)c1ccc(Cl)c(C)c1Cl` (stereo not given), for which the growth was 77.5% (inactive).
